From PubChem BioAssay
Shiga toxin inh – A qHTS for Small Molecule Inhibitors of Shiga Toxin; actives 9.2% (n = 290,000); Vero cells, Shiga toxin protein synthesis inhibition reporter; inhibition, % at 38.7 µM; in the data active means inhibition mostly above about 28%, no sharp cut-off; inactive means mostly below about 43%
FBPA Giardia inh – qHTS Assay for Inhibitors of Fructose-1,6-bisphosphate Aldolase from Giardia Lamblia. purified Giardia FBPA. actives 0.71% (n = 290,000). Potency, µM (highest dose often 59.6 µM), hits mostly inhibitors. AID 2451, 2010; further: nearly all actives have a fitted effect of over 55% in size
Target sequence (A8B2U2 whole entry, looked up): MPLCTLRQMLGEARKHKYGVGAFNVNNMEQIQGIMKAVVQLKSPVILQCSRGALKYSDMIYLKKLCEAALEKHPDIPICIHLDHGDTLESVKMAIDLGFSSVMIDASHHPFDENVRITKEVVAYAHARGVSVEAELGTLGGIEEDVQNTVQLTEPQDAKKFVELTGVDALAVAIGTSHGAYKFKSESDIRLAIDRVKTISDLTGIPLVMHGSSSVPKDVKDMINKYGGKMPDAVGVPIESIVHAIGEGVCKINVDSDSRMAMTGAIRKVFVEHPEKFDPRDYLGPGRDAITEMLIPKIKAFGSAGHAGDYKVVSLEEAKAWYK
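40 nM FBPA preincubated 10 min at RT with compound (up to 57.5 uM final), then substrate plus GAPDH/TPI/NAD/arsenate coupling and diaphorase/resazurin added. Fluorescence read after 20 min at RT, 525/598 nm.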
Sm TGR inh – qHTS Assay for the Inhibitors of Schistosoma Mansoni Peroxiredoxins | purified TGR, DTNB reduction, TNB absorbance 405 nm | AID 485364, 2010 | Schistosoma mansoni thioredoxin glutathione reductase (TGR), Q962Y6 | actives 3% (n = 360,000) | Potency, µM (titrated, usually from 114 µM), hits mostly inhibitors; further: nearly all actives have a fitted effect of over 60% in size
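TGR 20 nM + NADPH 100 uM (dispensed conc.), cpd preinc 15 min RT; start with NADPH (500 uM addition) then DTNB (15 mM addition). Kinetic TNB absorbance, 405 nm filter. Four-parameter Hill fit across titration.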
TbPYK inhibitor – qHTS of Trypanosoma Brucei Inhibitors; Potency, µM (series often up to 76.8 µM), actives largely listed as inhibitors; AID 624173, 2012; pyruvate kinase (Trypanosoma brucei), Q57TT1; actives 0.12% (n = 410,000); TbPYK enzyme, Kinase-Glo Plus ATP luminescence, 45 min; further: nearly all actives have a fitted effect of over 50% in size
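Luminescence from Kinase-Glo Plus, added after a 45-minute room-temperature reaction, served as the end-point read-out. The enzyme and substrate were preincubated with compound before ADP (130 uM final) initiated turnover. Concentration-effect curves came from normalized qHTS data.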
Cycloheximide cs – Cycloheximide Counterscreen for Small Molecule Inhibitors of Shiga Toxin; cell reporter, cycloheximide protein synthesis inhibition counterscreen; max response, %; actives 12% (n = 300,000); in the data active means max response mostly above about 13%, no sharp cut-off; inactive means mostly below about 14%; further: read at 38.3 µM for the half of the compounds with a filed dose
LmPK inh – qHTS Assay for Inhibitors of Leishmania Mexicana Pyruvate Kinase (LmPK); Q27686; purified LmPK, Kinase-Glo ATP luminescence, 1 h; Potency, µM (doses to about 57.5 µM), usual class: inhibitors; actives 0.37% (n = 290,000); AID 1721, 2009
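qHTS format; LmPK 0.1 nM; substrates PEP 0.5 mM and ADP 0.1 mM. One-hour room-temperature incubation, then coupled luciferase luminescence; 0.5 nM enzyme wells mark activation.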
Of the large screens only hits and unclear results are named; the others gave an inactive call; ! = a repeat was not active. The full list was thinned out, with hits kept by preference. Unless noted, the call rests on the fitted dose curve; in most records, active means well fitted curve in the direction sought with a large enough effect; inconclusive means small, poorly fitted or top-dose-only effect, or another doubt; inactive means no such curve, though single readings can be large; an effect the other way counts as inactive or inconclusive.

CC(=O)Nc1ccc(S(=O)(=O)NC(C)C(=O)NCC(c2ccco2)N(C)C)cc1 (stereo not drawn)	none (no result: Shiga toxin inh, FBPA Giardia inh, Cycloheximide cs, LmPK inh)
Cc1cc(C(=O)N/N=C/C(Cl)=C/c2ccccc2)c(C)o1	Shiga toxin inh 43, Cycloheximide cs 27
C=CCn1c(C)cc(C(=O)COc2ccc(S(=O)(=O)N3CCCC3)cc2[N+](=O)[O-])c1C	Cycloheximide cs 13.2
CS(=O)(=O)N(CC(=O)NCc1ccccc1)Cc1ccc(Cl)cc1	none
CN(C)c1ccc(/C=N/NC(=O)c2cnc3ccccc3c2)cc1	none
COc1ccccc1-c1cncnc1NCCN1CCOCC1	none (no result: Shiga toxin inh, Sm TGR inh, TbPYK inhibitor, Cycloheximide cs, LmPK inh)
COc1ccc2oc(C(=O)OCC(=O)NCC3CCCO3)c(C)c2c1 (stereo not drawn)	none (no result: Shiga toxin inh, FBPA Giardia inh, Cycloheximide cs, LmPK inh)
Cc1ccsc1C(=O)N/N=C/c1ccc2c(c1)OCO2	Shiga toxin inh 78, TbPYK inhibitor inconclusive, Cycloheximide cs 42, LmPK inh 11µM
O=C(CCC(=O)N1CCOCC1)NCc1cccc(C(F)(F)F)c1	none (no result: Shiga toxin inh, FBPA Giardia inh, Cycloheximide cs, LmPK inh)
COc1cccc2c(=O)n(CC(=O)Nc3ccccc3)ccc12	none
Cc1c(C)c2cc(Cl)c(OCC(=O)Nc3ccccn3)cc2oc1=O	none (no result: Shiga toxin inh, FBPA Giardia inh, Sm TGR inh, Cycloheximide cs, LmPK inh)
O=C(NCc1ccccc1Cl)c1cnc(N2CCCCC2)c2ccccc12	none (no result: Shiga toxin inh, FBPA Giardia inh, Cycloheximide cs, LmPK inh)
O=C(CSc1ccc2ccccc2c1)NCCc1ccc(O)c(O)c1	Sm TGR inh 11.2µM, TbPYK inhibitor 31.6µM
COc1ccccc1-n1cc(-c2ccc(C)cc2)[nH]c1=S	Shiga toxin inh 32, TbPYK inhibitor inconclusive, Cycloheximide cs 23
O=S1(=O)[C@H]2C[C@@H]3C=C[C@@]2(CN1Cc1cccc(F)c1)O3	none
CC(=O)n1cc([C@H]2C=C(C(=O)N3CCN(Cc4ccc5c(c4)OCO5)CC3)O[C@@H](OCc3ccc(CO)cc3)C2)c2ccccc21	none
CS(=O)(=O)N(CC(=O)NCc1ccco1)Cc1ccc(Cl)cc1	Sm TGR inh 11µM
COc1ccc(N2C(=O)CC(Sc3ccccc3C(=O)O)C2=O)c([N+](=O)[O-])c1 (stereo not drawn)	Sm TGR inh 11µM
C=CCn1c(=NC(=O)c2cccc(N3C(=O)CCC3=O)c2)sc2cccc(OC)c21	none
COc1cccc2cc(-c3csc(CCn4nc(C)cc4C)n3)c(=O)oc12	none
O=c1c2ccccc2nnn1CSc1nnc2sc3ccccc3n12	Shiga toxin inh 79, Sm TGR inh inconclusive, Cycloheximide cs 38, LmPK inh inconclusive (no result: TbPYK inhibitor)
CCSc1ccccc1C(=O)Nc1cccc(OC)c1	Cycloheximide cs 15
O=C(Nc1cccc(O)c1)c1ccc(Br)cc1	Shiga toxin inh 69, Cycloheximide cs 45
CCOC(=O)C1CCCN(C(=O)c2cc3ccc(OC)cc3[nH]2)C1 (stereo not drawn)	Cycloheximide cs 23
CCN(CC(=O)Nc1ccc2c(c1)OCCO2)C(=O)COc1cc(C)ccc1Cl	none (no result: Shiga toxin inh, FBPA Giardia inh, Cycloheximide cs, LmPK inh)
Cc1ccc(Cl)c(OCC(=O)Nc2ccc3c(c2)OCCO3)c1	Shiga toxin inh 112, Cycloheximide cs 52
Cc1ccc(CNC(=O)c2ccc3c(c2)NC(=O)C(CS(=O)(=O)Cc2cccc(C)c2)N3)cc1 (stereo not drawn)	none (no result: Shiga toxin inh, FBPA Giardia inh, Cycloheximide cs, LmPK inh)
COc1cccc(C2=NOC(C(=O)NCc3ccco3)C2)c1 (stereo not drawn)	none
COc1ccc(-c2csc(Nc3cc(C)ccn3)n2)cc1C	Shiga toxin inh 120.2, Cycloheximide cs 61.6
O=C(N/N=C/C=C\c1ccco1)c1ccccn1	FBPA Giardia inh inconclusive, Sm TGR inh 10µM, Cycloheximide cs 24
Cc1cc(C)c(C#N)c(SCC(=O)Nc2ccc3c(c2)OCO3)n1	Shiga toxin inh 28, Cycloheximide cs 26
CCOC(=O)c1ccc(NC(=O)Cc2coc3cc(C)cc(C)c23)cc1	none (no result: Shiga toxin inh, FBPA Giardia inh, Cycloheximide cs, LmPK inh)
